High-throughput results from PubChem.
This is a sample that favours compounds with a hit; in the whole collection about 2.8% have one here.
pPAFAH FP inh: pPAFAH (human) enzyme inhibition | Q13093 | recombinant pPAFAH, FP-rhodamine probe fluorescence polarization | 330,000 compounds, 1.5% hits | AID 463082 | inhibition, % at 3.39 µM;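 active = inhibition above the mean inhibition across the screen plus 3 SD, cut at about 25% in these data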;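 also: inhibitors block binding of the rhodamine activity-based probe so polarization drops; 0% = enzyme with DMSO and 100% = wells lacking pPAFAH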
Fam108B counter: blocks mouse Fam108B hydrolase in RBBP9 counter-screen; recombinant Fam108B, FP-Rh probe fluorescence polarization; inhibition, % at 9.51 µM; 300,000 compounds, 0.33% hits;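 active = inhibition above the screen mean inhibition plus 3 SD, computed separately per campaign, cut at about 18% in these data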;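 also: inhibitors lower polarization as less probe binds the enzyme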
PAFAH1B3 inh: inhibitors of human PAFAH1B3. Q15102. recombinant PAFAH1B3, FP-rhodamine probe, fluorescence polarization. inhibition, % at 3.39 µM. 340,000 compounds, 0.28% hits. AID 492972;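 active = inhibition above the screen-wide average of all tested compounds plus 3 SD, cut at about 25% in these data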;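 also: 0% = enzyme with DMSO only and 100% = wells lacking PAFAH1B3 protein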
Target sequence (Q15102 whole entry, looked up): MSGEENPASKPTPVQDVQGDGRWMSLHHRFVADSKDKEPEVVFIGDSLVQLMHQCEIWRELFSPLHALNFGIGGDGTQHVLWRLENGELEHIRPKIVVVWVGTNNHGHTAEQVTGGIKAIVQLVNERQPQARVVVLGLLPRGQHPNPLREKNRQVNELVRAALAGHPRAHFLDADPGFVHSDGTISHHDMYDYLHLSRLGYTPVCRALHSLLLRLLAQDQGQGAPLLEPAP
PAFAH2 inh: inhibitors of human PAFAH2. AID 492956. inhibition, % at 3.39 µM. recombinant PAFAH2, FP-rhodamine activity probe, fluorescence polarization. 340,000 compounds, 0.99% hits. Q99487;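 active = inhibition above the mean over all tested compounds plus 3 SD, cut at about 30% in these data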;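 also: inhibitors block probe labeling of enzyme so polarization drops; 0% = enzyme with DMSO and 100% = wells lacking PAFAH2 protein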
PAFAH1B2 FP inh: blocks human PAF acetylhydrolase 1b catalytic subunit 2 | 340,000 compounds, 1.2% hits | recombinant PAFAH1B2, FP-rhodamine activity probe, fluorescence polarization | inhibition, % at 3.39 µM;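 active = inhibition above the mean of all tested compounds plus 3 SD, cut at about 24% in these data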;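 also: 0% = enzyme with DMSO and 100% = wells lacking PAFAH1B2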
Target sequence (P68402 whole entry, looked up): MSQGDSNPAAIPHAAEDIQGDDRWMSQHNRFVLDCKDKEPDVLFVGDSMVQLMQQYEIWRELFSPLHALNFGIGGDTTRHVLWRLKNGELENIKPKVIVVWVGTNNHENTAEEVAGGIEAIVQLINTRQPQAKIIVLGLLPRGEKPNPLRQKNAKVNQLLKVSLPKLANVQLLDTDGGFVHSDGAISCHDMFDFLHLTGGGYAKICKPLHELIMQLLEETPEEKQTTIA
PME-1 primary: PME-1 (human) inhibition; Q9Y570; recombinant PME-1, FP-Rh probe fluorescence polarization; inhibition, % at 5.9 µM; 320,000 compounds, 0.53% hits; AID 2130;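 active = inhibition above the campaign mean of all compounds plus 3 SD, cut at about 26% in these data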;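 also: competitive labeling of PME-1 active site by serine hydrolase directed probe; 0% = PME-1 with DMSO and 100% = wells lacking PME-1 enzyme; inhibitors block probe labeling so polarization falls and inhibition rises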
pPAFAH FP conf: confirmation of human plasma PAF acetylhydrolase (pPAFAH) inhibitors; shares compounds with pPAFAH FP inh; recombinant pPAFAH, FP-Rh probe fluorescence polarization; inhibition, % at 3.39 µM; 2,300 compounds, 72% hits; AID 463230;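 active = mean inhibition of the triplicate above the hit cutoff set for the earlier primary screen, cut at about 25% in these data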;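 also: 0% = enzyme with DMSO and 100% = wells lacking pPAFAH enzyme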
* marks the source's active call; other numbers are inactive results; / = not tested or not shown.

SMILES	pPAFAH FP inh	Fam108B counter	PAFAH1B3 inh	PAFAH2 inh	PAFAH1B2 FP inh	PME-1 primary	pPAFAH FP conf
C=CCOc1ccc(C(c2c(C(=O)O)[nH]c3ccccc23)c2c(C(=O)O)[nH]c3ccccc23)cc1	44.4*	6.8	7.7	54.9*	66.4*	-2.7	30.4*
CCOc1ccccc1CNC(=O)C(C)n1nc(C)c2c(C)n(-c3ccccc3)nc2c1=O (configuration not stated)	58.1*	-0.7	3.2	-1.1	0.5	7.7	-0.5
CC(=O)NC(=S)NNC(=O)CCc1ccccc1	1.5	-0.7	0.2	-7.1	1.2	-3.5	/
CC(=O)CN1Cc2ccccc2/C1=N\C(=O)Nc1ccccc1	70.5*	2.5	8.5	0.4	-0.8	-0.8	7.1
CCc1cc(=O)oc2cc(C)c(CN3CCCC3)c(O)c12	63.5*	-6.7	-4.3	23.0	1.7	-8.3	21.2
O=C(CCN1C(=O)/C(=C/c2ccco2)SC1=S)Nc1ccc(O)cc1C(=O)O	/	/	12.4	14.7	2.8	/	/
O=C(Oc1nsnc1N1CCCCC1)N1CCOCC1	79.3*	0.4	6.6	27.6	5.2	-2.2	73.5*
COc1cc(Cl)c(C)cc1NC(=O)CSc1sc2c(O)cc(=O)[nH]c2c1C#N	40.2*	-0.5	12.7	14.3	9.1	-23.1	30.6*
CCOC(=O)N1CCC(NC(=O)CC2C(=O)NCCN2Cc2ccccc2F)CC1 (configuration not stated)	49.5*	0.9	9.2	3.8	2.5	6.7	6.5
Cc1nnsc1C(=O)N/N=C/c1ccc2ccccc2c1O	36.3*	6.2	13.1	8.3	11.0	6.2	48.2*
COC(=O)C1CCCN1C(=O)C12CC3CC(CC(C3)C1)C2 (configuration not stated)	-5.6	6.5	6.4	-2.9	1.7	-2.5	/
O=C(COc1ccc(Cl)cc1)Nc1ccc2c(c1)C(=O)NC2=O	7.2	0.7	12.4	11.9	6.5	-14.2	/
COc1ccccc1/C=C/c1ccc2cccc(O)c2n1	42.0*	10.1	8.9	5.9	-3.1	8.8	24.0
COc1cc(NC(=O)c2ccccc2)c(OC)cc1NC(=O)Cc1cccs1	46.4*	2.5	/	/	/	-3.8	20.7
C/C(CC(=O)N1CCN(C=O)CC1)=N\NC(=O)c1cc2ccccc2cc1O	54.0*	15.6	13.5	7.5	4.6	19.4	9.2
COc1ccc(S(=O)(=O)Nc2c(C)n(C)n(-c3ccccc3)c2=O)c(Cl)c1Cl	62.1*	0.4	-2.5	-2.8	3.1	3.1	5.5
CC(=O)CSc1cc(-c2ccccc2)nc2ncnn12	-0.1	0.3	8.1	4.8	1.4	-4.6	/
Cc1cc(C)c(S(=O)(=O)N(C)CC(=O)N2CCCCC2)c(C)c1	51.6*	-2.4	0.1	7.0	-0.3	3.7	0.0
CC(=O)Nc1ccc(SC[C@H](c2ccccc2)N2CCN(CCc3ccccc3)CCC2=O)cc1	2.1	1.7	/	/	/	-2.6	/
CN(C(=O)Cn1cnc2sccc2c1=O)C1CCCCC1	0.4	/	8.1	-2.2	1.9	-7.5	/
C/C(=N/NC(=O)c1cc2ccccc2cc1O)C1C(=O)c2ccccc2C1=O	76.9*	75.1*	37.0*	73.7*	73.0*	79.1*	67.6*
O=S(=O)(NC(CO)Cc1ccccc1)c1cc(Cl)ccc1F (configuration not stated)	/	/	2.8	-3.2	14.8	/	/
COc1ccc(Cc2nnc(NC(=O)Cc3cccs3)s2)cc1OC	35.8*	15.7	9.7	15.5	0.3	1.7	17.0
c1ccc(-c2nc3ccccc3c3nncn23)cc1	4.7	-4.2	7.9	-1.6	4.7	3.0	/
Cc1ccc(CNC(=O)c2ccc3c(=O)[nH]c4c(C(=O)NCC5CCCO5)sc(=S)n4c3c2)cc1 (configuration not stated)	38.0*	16.6	34.1*	31.3*	30.0*	16.2	75.3*
CCn1nc(NS(=O)(=O)c2ccccc2[N+](=O)[O-])c2cc3cccc(C)c3nc21	17.1	1.6	8.1	10.2	6.7	16.0	/
CCN(CC)CCSc1nnc2c3cc(C)ccc3n(Cc3ccccc3)c2n1	-0.6	-3.0	/	/	/	1.5	/
